Assay outcomes: PubChem BioAssay, National Center for Advancing Translational Sciences (NCATS)
GLP1R ag: agonists of human GLP-1 receptor; P43220; Potency, µM (top dose mostly 45.6 µM), without a hit: top-dose activation, actives largely listed as activators; HEK293 GLP-1R CRE-luciferase, luminescence, 4-6 h; cells express a hypersensitive GLP-1R form; actives 0.007% (n = 380,000); further: % of control where 0% means no effect
RORgamma inh: inhibitors of mouse ROR gamma transcriptional activity; P51450; Drosophila S2 Gal4-RORgamma UAS-luciferase reporter, 20 h; Potency, µM (doses to about 53.6 µM), for the others: top-dose activity change, negative = inhibition, most hits filed as inhibitors; actives 5.4% (n = 310,000); further: on the % scale 0 is the no-effect control and ±100 the full control effect; nearly all actives have a fitted effect of over 60% in size
Target sequence (P51450 whole entry, looked up, the tested form may be a part): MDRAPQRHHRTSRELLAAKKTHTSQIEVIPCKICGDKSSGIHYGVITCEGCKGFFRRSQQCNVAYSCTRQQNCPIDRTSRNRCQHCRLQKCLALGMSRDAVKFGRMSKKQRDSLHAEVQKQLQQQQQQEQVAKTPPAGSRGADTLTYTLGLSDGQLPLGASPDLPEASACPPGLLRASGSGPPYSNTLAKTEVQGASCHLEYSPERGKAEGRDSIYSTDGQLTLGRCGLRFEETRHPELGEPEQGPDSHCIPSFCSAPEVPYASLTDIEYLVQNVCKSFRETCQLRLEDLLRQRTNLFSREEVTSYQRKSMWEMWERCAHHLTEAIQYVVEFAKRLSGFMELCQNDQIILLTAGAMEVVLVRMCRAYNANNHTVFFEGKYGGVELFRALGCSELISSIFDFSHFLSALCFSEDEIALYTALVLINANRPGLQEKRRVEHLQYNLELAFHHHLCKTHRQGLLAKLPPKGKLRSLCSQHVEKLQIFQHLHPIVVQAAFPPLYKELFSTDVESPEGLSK
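Read-out: Photinus luciferase luminescence; inhibitors lower reporter signal. Insect Schneider cells with Gal4-ROR gamma fusion under metallothionein promoter, UAS reporter; 700 uM final copper sulfate induction, 20 hr, ambient temperature.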
HEK293 tox: cytotoxic in the GLP-1 receptor inverse agonist counter-screen; HEK293 cAMP-luciferase reporter cells, luminescence, 24 h; Potency, µM (highest dose often 38.3 µM), inactives show at the top dose activity change, negative = inhibition, hits mostly inhibitors; actives 0.13% (n = 410,000); AID 624418;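 further: loss of luciferase light is scored as toxicity; on the % scale 0 is the no-effect control and ±100 the full control effect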
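Compound-treated cells are incubated 24 hr at 37 deg C under 5% CO2 after a 12 hour attachment period, then luciferase detection reagent is added and luminescence is measured following 12 min at room temperature; lowered signal indicates toxicity.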
GLP1R inv ag: inverse agonists of human GLP-1 receptor | Potency, µM (series often up to 38.3 µM), without a hit: at the top dose activity change, negative = inhibition, most hits filed as inhibitors | actives 1.6% (n = 410,000) | AID 624417 | HEK293 GLP-1R CRE-luciferase, luminescence, 24 h; GLP-1R form is constitutively active; further: on the % scale 0 is the no-effect control and ±100 the full control effect; nearly all actives have a fitted effect of over 55% in size
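HEK293 cells stably co-expressing a cAMP-responsive luciferase reporter and constitutively active GLP-1R were seeded, incubated 12 h, then exposed to compounds for 24 h at 37 C. Luminescence was read 12 min after detection reagent; inverse agonists lower signal.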
Gal4-VP16 FLuc: counter-screen for ROR gamma inhibitors: Gal4-VP16 reporter; Drosophila S2 Gal4-VP16 UAS-luciferase, luminescence, 20 h; Potency, µM (top dose mostly 53.6 µM), for the others: at the highest dose activity, negative = inhibition, most hits filed as inhibitors; actives 3.5% (n = 310,000);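 further: Gal4-VP16 expression switched on by copper sulfate through the metallothionein promoter; on the % scale 0 is the no-effect control and ±100 the full control effect; nearly all actives have a fitted effect of over 50% in size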
An asterisk follows results filed as active; ? = inconclusive; . = not tested or not shown; [ ] = remark or other dose. The list is not random: actives were taken first. Their share in the collection is about 5.9%. The call rests on the fitted dose curve; in most records, active means well fitted curve in the direction sought with a large enough effect; inconclusive means small, poorly fitted or top-dose-only effect, or another doubt; inactive means no such curve, though single readings can be large; an effect the other way counts as inactive or inconclusive. Potency means the concentration at half of the fitted maximal effect.

SMILES	GLP1R ag	RORgamma inh	HEK293 tox	GLP1R inv ag	Gal4-VP16 FLuc
Cc1ccc(Nc2cc(C)c3ccc(O)cc3n2)cc1C	25%	-3%	-10%	?	?
COc1ccccc1N1CCN(S(=O)(=O)c2c(C)sc3ncn(CC(=O)Nc4ccc(C)cc4Br)c(=O)c23)CC1	.	.	-5%	1%	.
CC(C)C[C@@H](NC(=O)[C@@H](Cc1ccccc1)NC(=O)c1cnccn1)B(O)O	10%	?	.	.	?
CC1(C(=O)NCc2ccc(F)c(F)c2)Cc2c(-c3cccc(C(F)(F)F)c3)ccnc2O1 (centres undefined)	-1%	.	-23%	10µM*	.
Cc1ccc(-c2ccc(/C=C3\C(=O)ON=C3c3ccccc3)o2)c([N+](=O)[O-])c1	-8%	?	4%	0%	16µM*
S=C(NCc1ccccc1)Nc1ccc(Cl)cc1	8%	4.5µM*	?	?	?
O=C(Nc1nnc(SCc2ccc(F)cc2)s1)c1ccccn1	?	0.79µM*	5.6µM*	?	1.4µM*
O=C1CCCC=C1[C@@H](O)CCOC(c1ccccc1)(c1ccccc1)c1ccccc1	.	7%	.	.	-1%
O=c1c2cc(Br)ccc2[nH]c(=S)n1Cc1ccccc1	23%	2.5µM*	?	-11%	3.5µM*
CCOC(=O)NC(=S)Nc1ccc(C(C)(C)C)cc1Br	10%	3.5µM*	-75%	?	10µM*
COc1ccc(/C=C\c2onc(C)c2S(=O)(=O)N2CCC(C(=O)Nc3ccccc3OC)CC2)cc1	.	.	3%	-14%	.
COc1ccc(C(=O)N2CCc3cc(OC)c(OC)cc3C2COc2ccccc2OC)cc1 (centres undefined)	18%	.	-11%	20%	.
O=C(NCCc1ccccc1)c1ccc2c(c1)nc1n2CCOC1	.	.	15%	8.9µM*	.
CN(C(=O)CN1CCC(NC(=O)c2ccccc2Br)CC1)C1CCCCC1	1%	-28%	-6%	2%	16%
O=C(CCc1nc(-c2cccs2)no1)Nc1cccc([N+](=O)[O-])c1	.	.	-7%	-18%	.
CN(C)CCP(=O)(c1ccccc1)c1ccccc1	1%	22%	6%	9%	-2%[10 µM]
CN1C(=O)[C@H]2[C@@H](c3ccc(C(F)(F)F)cc3)N[C@]3(CCCN(Cc4ccc(F)cc4)C3=O)[C@H]2C1=O	4%	.	2%	-24%	.
CN(CC(=O)NC(=O)NC1CCCCC1)c1ccccc1	22%	.	-1%	?	.
COc1cccc(-c2nnc(NC(=O)C(C)C)o2)c1	0%	?	-24%	-15%	16µM*
Cc1nc(-c2ccc(NC(=O)C(C)(C)C)cc2)c(-c2ccccc2)o1	12%	-14%	13%	-15%	4%
COc1cnc(-c2ccccn2)nc1Sc1ccc(C)cc1	15%	1.1µM*	?	?	10µM*
COCCN(C)Cc1cn(-c2ccc(F)cc2F)nc1-c1ccccc1C	1%	6.3µM*	-3%	?	?
COc1ccc(OC2C=CC(C#Cc3ccccc3)OC2CO)cc1 (centres undefined)	.	-7%[10 µM]	.	.	11%[10 µM]
COc1cc2c(cc1OC)CN(c1nc(CN3CCCC3)nc3sc(C)c(C)c13)CC2	1%	?	?	?	-7%
O=C(c1ccc2c(c1)N(Cc1ccc(F)cc1)C(=O)c1ccccc1S2(=O)=O)N1CCCCC1	.	.	-1%	3%	.
SMILES	GLP1R ag	RORgamma inh	HEK293 tox	GLP1R inv ag	Gal4-VP16 FLuc
Clc1ccccc1-c1nnc(SCc2nc(-c3ccccc3)no2)n1-c1ccccc1	.	.	-7%	10µM*	.
COc1ccc(-c2n[nH]c(=S)n2Cc2ccccc2)cc1OC	-1%	11µM*	3%	69%	?
CCN(CC)CC#CCC(O)(c1ccccc1)c1ccc(Br)cc1 (centres undefined)	-6%	-22%	-24%	10µM*	-3%
O=C(Nc1ccc(-c2nc3ccccc3o2)c(O)c1)c1cc(-n2cnnc2)ccc1Cl	-1%	8.9µM*	1%	71%	?
CCOc1cc(/C=N/Nc2ncnc(Cl)c2N)ccc1O	9%	20µM*	-9%	27%	?
CCc1cc2c(=O)n(-c3ccccc3)c(SCC(N)=O)nc2s1	-1%	?	-10%	1%	7%
